Test results reported in PubChem BioAssay (NCI).
Compounds without any hit were thinned out: in the full panel of roughly 83,000, 20% have a hit.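 For each line, cells grew in 96-well plates with the test compound present at a single concentration for 48 hours.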 Values without a mark were called inactive. Calls of active or inactive are those of the source. How the source made its calls: active means growth percent below 10; inactive means the rest.

system: IGROV1 ovarian; assay: NCI-60 one-dose screen, 48 h (100 = growth as untreated, 0 = no growth, -100 = all killed); conditions: 10 µM unless noted

SMILES | growth
O=C(/C=C/c1c(-c2ccc(Cl)cc2)nn(-c2ccccc2)c1C(F)(F)F)c1ccc(Cl)cc1 | 102%
Cc1c(C)c([N+](=O)[O-])c(C)c([N+](=O)[O-])c1C | 104%
CC(c1ccccc1)C(C(=O)c1ccccc1)c1ccccc1 (stereo unspecified) | 99.5%
COc1cc(NC(=O)CSc2nc3ccc(C)cc3c(=O)n2Cc2ccccc2)cc(OC)c1OC | 74.3%
CSc1nc2sc3cccc(Cl)c3n2c(=N)c1C#N | 93.4%
CCN(c1ccccc1)S(=O)(=O)c1cc([N+](=O)[O-])ccc1Cl | 54%
COC1=CC(=O)c2ccccc2C1=O | 83.6%
COC(=O)c1ccc2c(c1)[n+](=O)c(C(C)=O)c(C(F)(F)F)n2[O-] | -78.3% (active)
COc1cc(/C=C/C(=O)c2nc3cc(F)ccc3nc2C)cc(OC)c1OC | 34.8%
Cc1nc2ccc(Cl)cn2c1-c1nnc(SCc2ccc([N+](=O)[O-])cc2)o1 | 62.3%
COc1ccc(/C=C/C(=O)Nc2cc(/C=C\c3cc(OC)c(OC)c(OC)c3)cc(OC)c2OC)cc1OC | 40.1%
N#C/C(=C\c1cccc(C#N)c1)c1ccccc1 | 107%
C[C@H]1[C@H]2[C@H]3CC[C@@H]4[C@@]5(C)CC[C@H](O)C(C)(C)[C@@H]5CC[C@@]4(C)[C@]3(C)CC[C@]23CO[C@]1(C)[C@@H](C(=O)/C=C\c1ccco1)C3 | 108%
COc1cc2cc(Oc3cccc(NC(=O)Nc4cc(C(F)(F)F)cc(C(F)(F)F)c4)c3)c(C)nc2cc1OC | 19.8%
Cc1ncc(C(=O)Nc2ccc(CN3CCN(C)CC3)c(C(F)(F)F)c2)cc1C#Cc1cnc(N)cc1C#N | 5.92% (active)
Cc1ccc(-n2nc3c(c(C#N)c2=O)CC(c2ccccc2[N+](=O)[O-])C([N+](=O)[O-])=C3O)cc1 (stereo unspecified) | 86.2%
C#Cc1cccc(NC(=O)c2cccc(NC(=O)CCl)c2)c1 | -53.5% [8.25 µM] (active)
N#CC1=C(N)Oc2c(ccc3ccccc23)C1c1ccccc1Cl (stereo unspecified) | 24.9%
O=C(CSc1nc2ccccc2[nH]1)NCc1ccccc1 | 102%

SMILES | growth
COc1ccc(-c2nc(S(=O)(=O)c3ccccc3)c(S(=O)CC(=O)N3CCC(C)CC3)o2)cc1 (stereo unspecified) | 25.6%
COc1cc(C2C3=C(COC3=O)N(CCO)c3cc4c(cc32)OCO4)cc(OC)c1OC (stereo unspecified) | 19.1%
N#Cc1c(-c2ccccc2)nc2c(c(-c3ccccc3)nn2-c2ccccc2)c1-c1ccc(O)cc1 | 72%
CC(=O)[C@H]1CCC/C=C/[C@@H]2C[C@H](O)C[C@H]2[C@H](O)/C=C/C(=O)O1 | -5.3% (active)
O=C1/C=C/[C@@H](O)[C@@H]2C[C@@H](O)C[C@H]2/C=C/CCC[C@H](CCc2cccc3ccccc23)O1 | 5.72% (active)
CC(C)(C)[Si](C)(C)OC1[C@@H](O[Si](C)(C)C(C)(C)C)[C@@H](CNC(=O)NC(=O)CCl)O[C@H]1n1cnc2c(NC(=O)Nc3ccccc3)ncnc21 (stereo partly specified) | -50.4% (active)
COc1cc(CC(=O)n2ncc3ccc(N)cc32)cc(OC)c1OC | 90.7%
Cc1cc2c(c(C)c1Cl)C(=O)/C(=C/c1ccc(O)c(O)c1)O2 | 96.9%
O=C1C=CC(=O)N1c1cccc(Cl)c1 | 117%
COC(=O)C(CC=O)C(=O)C(=O)Nc1cccc(C(F)(F)F)c1 (stereo unspecified) | 102%
CN(CCN(C)c1ccc(C(=N)N)cc1)c1ccc(C(=N)N)cc1 | 26%
O=C1/C=C/[C@@H](O)[C@@H]2C[C@@H](O)C[C@H]2/C=C/CCC[C@H](CCc2ccc3ncccc3c2)O1 | -4.38% (active)
C#Cc1cccc(NC(=O)Nc2cccc(NC(=O)CCl)c2)c1 | -57% [8.25 µM] (active)
CCNc1nc2ccc(Nc3ccnc4cc(Cl)ccc34)cc2[nH]1 | 91.3%
N#CC(C(=O)/C(=N/NC(=O)c1ccccc1O)C(C#N)c1ccccc1)c1ccccc1 (stereo unspecified) | 37.7%
O=[N+]([O-])c1ccc(N=Nc2cc(S(=O)(=O)O)c3cccc(S(=O)(=O)O)c3c2O)cc1 | 72.8%
C=CCn1c(-c2ccc(-c3nc4ccc(C)cc4[nH]3)cc2)n[nH]c1=S | 97.9%
O=C1Nc2ccccc2/C1=C\c1c(-c2ccccc2)nc2ccccn12 | 46.3%
COc1cc(/C=C\c2cc(OC)c(OC)c(OC)c2)cc(N)c1OC | 74.6%

system: OVCAR-3 ovarian; assay: as above; conditions: 10 µM unless noted

SMILES | growth
O=C(/C=C/c1c(-c2ccc(Cl)cc2)nn(-c2ccccc2)c1C(F)(F)F)c1ccc(Cl)cc1 | 95.3%
Cc1c(C)c([N+](=O)[O-])c(C)c([N+](=O)[O-])c1C | 109%
CC(c1ccccc1)C(C(=O)c1ccccc1)c1ccccc1 (stereo unspecified) | 110%
COc1cc(NC(=O)CSc2nc3ccc(C)cc3c(=O)n2Cc2ccccc2)cc(OC)c1OC | 43.8%
CSc1nc2sc3cccc(Cl)c3n2c(=N)c1C#N | 110%
CCN(c1ccccc1)S(=O)(=O)c1cc([N+](=O)[O-])ccc1Cl | 74.7%
COC1=CC(=O)c2ccccc2C1=O | 24.5%
COC(=O)c1ccc2c(c1)[n+](=O)c(C(C)=O)c(C(F)(F)F)n2[O-] | -92.8% (active)
COc1cc(/C=C/C(=O)c2nc3cc(F)ccc3nc2C)cc(OC)c1OC | 55.3%
Cc1nc2ccc(Cl)cn2c1-c1nnc(SCc2ccc([N+](=O)[O-])cc2)o1 | 66.8%
COc1ccc(/C=C/C(=O)Nc2cc(/C=C\c3cc(OC)c(OC)c(OC)c3)cc(OC)c2OC)cc1OC | 12.2%
N#C/C(=C\c1cccc(C#N)c1)c1ccccc1 | 105%
C[C@H]1[C@H]2[C@H]3CC[C@@H]4[C@@]5(C)CC[C@H](O)C(C)(C)[C@@H]5CC[C@@]4(C)[C@]3(C)CC[C@]23CO[C@]1(C)[C@@H](C(=O)/C=C\c1ccco1)C3 | 103%
COc1cc2cc(Oc3cccc(NC(=O)Nc4cc(C(F)(F)F)cc(C(F)(F)F)c4)c3)c(C)nc2cc1OC | 1.71% (active)
Cc1ncc(C(=O)Nc2ccc(CN3CCN(C)CC3)c(C(F)(F)F)c2)cc1C#Cc1cnc(N)cc1C#N | 39.5%
Cc1ccc(-n2nc3c(c(C#N)c2=O)CC(c2ccccc2[N+](=O)[O-])C([N+](=O)[O-])=C3O)cc1 (stereo unspecified) | 87.5%
C#Cc1cccc(NC(=O)c2cccc(NC(=O)CCl)c2)c1 | -71.3% [8.25 µM] (active)
N#CC1=C(N)Oc2c(ccc3ccccc23)C1c1ccccc1Cl (stereo unspecified) | 5.72% (active)
O=C(CSc1nc2ccccc2[nH]1)NCc1ccccc1 | 105%

SMILES | growth
COc1ccc(-c2nc(S(=O)(=O)c3ccccc3)c(S(=O)CC(=O)N3CCC(C)CC3)o2)cc1 (stereo unspecified) | -42.6% (active)
COc1cc(C2C3=C(COC3=O)N(CCO)c3cc4c(cc32)OCO4)cc(OC)c1OC (stereo unspecified) | -27.6% (active)
N#Cc1c(-c2ccccc2)nc2c(c(-c3ccccc3)nn2-c2ccccc2)c1-c1ccc(O)cc1 | 54.2%
CC(=O)[C@H]1CCC/C=C/[C@@H]2C[C@H](O)C[C@H]2[C@H](O)/C=C/C(=O)O1 | -31.1% (active)
O=C1/C=C/[C@@H](O)[C@@H]2C[C@@H](O)C[C@H]2/C=C/CCC[C@H](CCc2cccc3ccccc23)O1 | -48.1% (active)
CC(C)(C)[Si](C)(C)OC1[C@@H](O[Si](C)(C)C(C)(C)C)[C@@H](CNC(=O)NC(=O)CCl)O[C@H]1n1cnc2c(NC(=O)Nc3ccccc3)ncnc21 (stereo partly specified) | -82.1% (active)
COc1cc(CC(=O)n2ncc3ccc(N)cc32)cc(OC)c1OC | 108%
Cc1cc2c(c(C)c1Cl)C(=O)/C(=C/c1ccc(O)c(O)c1)O2 | 109%
O=C1C=CC(=O)N1c1cccc(Cl)c1 | 90.1%
COC(=O)C(CC=O)C(=O)C(=O)Nc1cccc(C(F)(F)F)c1 (stereo unspecified) | 106%
CN(CCN(C)c1ccc(C(=N)N)cc1)c1ccc(C(=N)N)cc1 | 87.9%
O=C1/C=C/[C@@H](O)[C@@H]2C[C@@H](O)C[C@H]2/C=C/CCC[C@H](CCc2ccc3ncccc3c2)O1 | -17.5% (active)
C#Cc1cccc(NC(=O)Nc2cccc(NC(=O)CCl)c2)c1 | -70.8% [8.25 µM] (active)
CCNc1nc2ccc(Nc3ccnc4cc(Cl)ccc34)cc2[nH]1 | 107%
N#CC(C(=O)/C(=N/NC(=O)c1ccccc1O)C(C#N)c1ccccc1)c1ccccc1 (stereo unspecified) | 68.7%
O=[N+]([O-])c1ccc(N=Nc2cc(S(=O)(=O)O)c3cccc(S(=O)(=O)O)c3c2O)cc1 | 121%
C=CCn1c(-c2ccc(-c3nc4ccc(C)cc4[nH]3)cc2)n[nH]c1=S | 112%
O=C1Nc2ccccc2/C1=C\c1c(-c2ccccc2)nc2ccccn12 | 11.9%
COc1cc(/C=C\c2cc(OC)c(OC)c(OC)c2)cc(N)c1OC | 99.6%
